PubChem BioAssay AID1159580 (chemical genetic matrix, 2015)
Several values for one entry are separate records, joined by “and”; a condition that tells them apart may be missing. Identical values can stand only once. The campaign covered roughly 5,500 compounds. About 2,000 (36%) were called active. About 18% were inconclusive and are not listed. Rule as the data show it: active = normalized growth mostly below about 0.91 (no sharp cut-off); inconclusive = no clear call, values can overlap the other calls; inactive = mostly above about 0.92. The list shows a part of the results.

Assay: chemical genetic growth profiling, strain panel (AID 1159580);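 also: tested at 20 µM; growth read once vehicle control cultures reached saturation at 30 °C; 1 = growth at the plate median or of vehicle wells; lower values mean less growth of the strain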
Settings: S. cerevisiae deletion strains, growth OD

Measured: normalized growth

C[C@H]1[C@H]2CCC3C4CC=C5C[C@@H](N(C)C)CC[C@]5(C)C4CC[C@@]32CN1C (stereo partly specified)
active: locus YDR392W, strain spt3, active compounds read low 0.551
inactive: locus YAL013W, strain DEP1, active compounds read low 0.994 | locus YAL021C, strain ccr4, active compounds read low 1.01 | locus YAL026C, strain drs2, active compounds read low 0.997 | locus YAL030W, strain snc1, active compounds read low 0.996 | locus YBL061C, strain skt5, active compounds read low 0.995 | locus YBR009C, strain hhf1, active compounds read low 0.95 | locus YBR021W, strain FUR4, active compounds read low 1 | locus YBR023C, strain chs3, active compounds read low 0.994 | locus YBR171W, strain sec66, active compounds read low 0.983 | locus YBR229C, strain ROT2, active compounds read low 0.956 | locus YBR231C, strain swc5, active compounds read low 0.972 | locus YBR279W, strain paf1, active compounds read low 0.994 | locus YCL011C, strain gbp2, active compounds read low 0.988 | locus YCL016C, strain dcc1, active compounds read low 0.986 | locus YCL029C, strain bik1, active compounds read low 0.988 | locus YCL061C, strain MRC1, active compounds read low 0.994 | locus YCL069W, strain vba3, active compounds read low 1 | locus YCR088W, strain abp1, active compounds read low 0.996 | locus YDL005C, strain med2, active compounds read low 0.992 | locus YDL035C, strain GPR1, active compounds read low 0.949 | locus YDL040C, strain nat1, active compounds read low 0.974 | locus YDL074C, strain BRE1, active compounds read low 1.01 | locus YDL101C, strain DUN1, active compounds read low 0.989 | locus YDL134C, strain PPH21, active compounds read low 0.958 | locus YDL185W, strain tfp1, active compounds read low 0.999 | locus YDL192W, strain arf1, active compounds read low 0.984 | locus YDR001C, strain nth1, active compounds read low 0.993 | locus YDR069C, strain doa4, active compounds read low 0.976 | locus YDR101C, strain arx1, active compounds read low 1.04 | locus YDR137W, strain rgp1, active compounds read low 0.994 | locus YDR150W, strain NUM1, active compounds read low 0.981 | locus YDR159W, strain sac3, active compounds read low 0.941 | locus YDR162C, strain NBP2, active compounds read low 0.989 | locus YDR195W, strain ref2 0.945 | locus YDR297W, strain sur2, active compounds read low 1 | locus YDR318W, strain mcm21, active compounds read low 0.957 | locus YDR334W, strain swr1, active compounds read low 0.996 | locus YDR335W, strain msn5, active compounds read low 0.992 | locus YDR388W, active compounds read low 0.984 | locus YDR502C, strain sam2, active compounds read low 0.977 | locus YEL003W, strain gim4, active compounds read low 0.994 | locus YEL037C, strain rad23, active compounds read low 0.999 | locus YEL061C, strain CIN8 (second series), active compounds read low 0.992 | locus YEL061C, strain CIN8, active compounds read low 0.991 | locus YER015W, strain faa2, active compounds read low 0.986 | locus YER016W, strain bim1, active compounds read low 0.988 | locus YER110C, active compounds read low 0.99 | locus YER111C, strain swi4, active compounds read low 0.992 | locus YER155C, strain BEM2 (second series), active compounds read low 0.867 | locus YER155C, strain BEM2, active compounds read low 0.999 | locus YER167W, strain BCK2, active compounds read low 0.999 | locus YFR010W, strain ubp6, active compounds read low 0.997 | locus YGL078C, strain dbp3, active compounds read low 0.996 | locus YGL086W, strain mad1, active compounds read low 1.02 | locus YGL167C, strain pmr1, active compounds read low 0.981 | locus YGL173C, strain kem1, active compounds read low 0.99 | locus YGL227W, strain vid30, active compounds read low 0.985 | locus YGL240W, strain doc1, active compounds read low 0.967 | locus YGL248W, strain PDE1, active compounds read low 0.965 | locus YGL253W, strain hxk2, active compounds read low 0.974 | locus YGR078C, strain PAC10, active compounds read low 0.981 | locus YGR135W, strain pre9, active compounds read low 0.968 | locus YGR252W, strain gcn5, active compounds read low 0.939 | locus YHR013C, strain ard1, active compounds read low 0.918 | locus YHR027C, strain rpn1, active compounds read low 0.997 | locus YHR030C, strain SLT2, active compounds read low 1 and 1.01 | locus YHR079C, strain IRE1 (second series), active compounds read low 0.996 | locus YHR079C, strain IRE1, active compounds read low 1.01 | locus YHR094C, strain hxt1, active compounds read low 0.975 | locus YHR129C, strain ARP1, active compounds read low 0.994 | locus YHR142W, strain chs7, active compounds read low 0.99 | locus YHR200W, strain rpn10, active compounds read low 0.986 | locus YIL066C, strain RNR3, active compounds read low 0.986 | locus YIL073C, strain SPO22, active compounds read low 0.957 | locus YIL125W, strain kgd1, active compounds read low 0.995 | locus YIR030C, strain dcg1, active compounds read low 0.999 | locus YJL092W, strain hpr5, active compounds read low 0.992 | locus YJL095W, strain BCK1 (second series), active compounds read low 0.991 | locus YJL095W, strain BCK1, active compounds read low 0.963 and 0.999 | locus YJL115W, strain asf1, active compounds read low 1 | locus YJL129C, strain trk1, active compounds read low 0.99 | locus YJL134W, strain LCB3, active compounds read low 0.993 | locus YJL154C, strain vps35, active compounds read low 1 | locus YJL164C, strain tpk1, active compounds read low 0.996 | locus YJL166W, strain qcr8, active compounds read low 0.986 | locus YJL168C, strain set2, active compounds read low 0.993 | locus YJL187C, strain SWE1 (second series), active compounds read low 0.98 | locus YJL187C, strain SWE1, active compounds read low 0.994 | locus YJR043C, strain POL32, active compounds read low 0.993 | locus YJR066W, strain TOR1, active compounds read low 0.958
